Pf Dd2 inh = qHTS Primary assay for Inhibitors of Plasmodium falciparum Dd2 growth in vitro. Potency, µM (series often up to 28.9 µM), hits mostly inhibitors. hit rate 4.3% among 120,000. AID 1347417, 2020. P. falciparum Dd2 growth, SYBR Green, 72 h; active = well fitted inhibition curve with a large enough effect; note: nearly all actives have a fitted effect of over 65% in size
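Infected erythrocytes (Dd2, 0.3% parasitemia, 2.5% hematocrit final) are added to compound in RPMI-1640/Albumax II medium, grown 72 h at 37C in low oxygen, then lysed with saponin/Triton-X containing SYBR Green and read by fluorescence.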
Of the large screens only hits and unclear results are named; the others gave an inactive call. The full list was thinned out, with hits kept by preference.

CCOC(=O)N1CCc2c(sc3c2c(=O)n(Cc2ccccc2)c(=O)n3CC(=O)Nc2ccc(F)cc2)C1	none
CC(=O)c1ccc(N2CCN(c3ccc4cc(S(=O)(=O)N5CCCCC5)ccc4n3)CC2)cc1	none
CCCc1cc(N2CCC(N[C@@H]3CCNC3)CC2)nc(C)n1	none
Cc1noc(C)c1CN1C[C@H]2CN(S(C)(=O)=O)C[C@@]2(C(=O)O)C1	none
CC(=O)N1CCc2c(sc3c2c(=O)n(Cc2ccccc2)c(=O)n3Cc2ccccc2F)C1	none
Cn1cnc(S(=O)(=O)N2CCCN(C(=O)C3CC3)C(c3ccccc3)CC(=O)NCC2)c1 (stereo unspecified)	none
O=C(C1CCCC1)N1CCC(N2C(=O)C(OCC3CC3)C23CCCCC3)CC1 (stereo unspecified)	none
Cc1noc(-c2ccc(N3CCCCC3)c([N+](=O)[O-])c2)n1	none
COc1ccc(-c2ccnc(N[C@H]3CO[C@H]4[C@@H]3OC[C@H]4OC(=O)Nc3ccc(C(C)(C)C)cc3)n2)cc1	none
COc1ccc(CN2CCC3(CC2)CC(C)=NO3)cc1	none
COC(=O)c1ccccc1NC(=O)c1cc(CN2CCCC2)on1	none
O=C(COc1ccccc1)N1CCC2(CC1)OCCN(CC1CCOCC1)C2=O	none
CC(C)(C)OC(=O)N1CCC(c2c(C(=O)NCc3ccccn3)cnn2-c2ccccc2Cl)CC1	none
COc1ccc(CNC(=O)Nc2cn(CC(C)C)c(=O)c3ccccc23)c(OC)c1	none
CC(=O)N1CCC(N2CCOC[C@H]2c2ncc(-c3ccncc3)[nH]2)CC1	none
O=C(Nc1ccc(C(=O)N2CCCCC2)cc1)c1nsc2ccccc12	none
Cc1ccc(CN2CCCN(Cc3ccncc3)C(c3ccccc3)CC(=O)NCC2)o1 (stereo unspecified)	Pf Dd2 inh 1.78µM
Cc1ccc(CCNC(=O)C2CCCN(c3nnc(C)c4c(C)n(-c5ccccc5)nc34)C2)cc1 (stereo unspecified)	none
N#Cc1ccc(OCc2nc3c(n2Cc2ccccc2)C(=O)N(CC2CC2)CCN3)cc1	Pf Dd2 inh 10µM
COc1ccc(C)cc1NC(=O)c1oc2ccc(S(=O)(=O)N3CCOCC3)cc2c1C	none
COc1cc2nc(NCc3ccccc3)n3nc(-c4ccccc4)nc3c2cc1OC	Pf Dd2 inh 0.32µM
CCC[C@H]1CN(Cc2snnc2C(C)C)C[C@@H]1NC(=O)COC	none
O=C(NCc1ccncc1)c1nc2c(o1)CCN(Cc1ccccc1F)CC2	none
CC1(c2ccccc2)N(Cc2ccccc2)C(=O)OC12CCN(Cc1ccncc1)CC2 (stereo unspecified)	none
Cc1ccc(-c2nc(C3CC(=O)N(c4ccc(F)cc4)C3)no2)c(C)c1 (stereo unspecified)	none
Cn1cc(-c2ccc(F)c(Cl)c2)c2nc(CO)cn2c1=O	none
CC(C)c1noc(CC2CCN(C(=O)c3ccc(C(C)(C)C)cc3)CC2)n1	Pf Dd2 inh 7.9µM
CN(C)CCNC(=O)c1ccc(-n2c(-c3ccccc3)cc3c2CCCCC3)cc1	Pf Dd2 inh 0.35µM
Cn1ccc2c(C(=O)NCCc3cnc[nH]3)nc(-c3ccccc3)cc21	none
CCN(c1ccccc1)S(=O)(=O)c1ccc(-c2cc(C)no2)s1	none
O=C(CCc1ccccc1)N1CCc2c([nH]c3ccccc23)C1c1ccc(F)cc1 (stereo unspecified)	Pf Dd2 inh 11.2µM
Cc1cccc(Nc2nc(N)nc(CN3CC[C@@H](N)[C@H](O)C3)n2)c1	none
O=C(C1COc2ccccc2O1)N(Cc1cccnc1)c1nc2ccc(F)cc2s1 (stereo unspecified)	none
Cc1ccc(C)c(NC(=O)CN2C(=O)COc3ccc(Cl)cc32)c1	none
Cc1cc(NC(=O)CN(c2cccc(C)c2C)S(=O)(=O)c2ccccc2)ccc1Br	none
CCOC(=O)N1CCc2c(sc(NCc3cccs3)c2C(=O)Nc2cc(Cl)ccc2OC)C1	Pf Dd2 inh 8.9µM
O=C(NCc1ccc2c(c1)OCO2)c1ccc2c(c1)N(Cc1ccc(F)cc1)C(=O)c1ccccc1S2=O (stereo unspecified)	none
CCCNC(=O)Cn1c(=O)n(CC2CCC(C(=O)NC)CC2)c(=O)c2sccc21 (stereo unspecified)	none
CCC(=O)N1CCc2cc(Br)cc(S(=O)(=O)CCC(=O)Nc3ccc(C)c(F)c3)c21	Pf Dd2 inh 5µM
Cc1cccc(OC(=O)c2cc(-c3ccc4c(c3)OCCO4)on2)c1	none
CNC(=O)[C@@H]1CN(S(=O)(=O)c2ccc(F)c(C)c2)C[C@H]1C1CCN(C)CC1	none
c1ccc(C(c2cccs2)c2c[nH]c3ccccc23)cc1 (stereo unspecified)	none
Cc1cc(=O)n(CC(=O)Nc2ccccc2)c(-c2ccc(Cl)cc2)n1	none
CCc1ccc2c(c1)NC(c1cccs1)=NC(c1ccc(F)cc1)=N2	none
Cc1ccc(-n2cc3c(c2-c2ccccc2Br)c(=O)n(C)c(=O)n3C)cc1N	Pf Dd2 inh 13µM
Cc1noc2c(-c3cn[nH]c3)cc(-c3ccc(F)cc3)nc12	none
CCn1c(SCC(=O)c2ccccc2)nnc1-c1cccc(Cl)c1	none
